Measurements taken from PubChem BioAssay.

Key:
[1] = target: Tumor necrosis factor receptor superfamily member 10B (Homo sapiens) (UniProt O14763); test: caspase-8 TRAIL sensitization, hit retest, confirmation, cell-based, NB7+caspase-8, with/without TRAIL, luminescence panel (AID 651596); conditions: NB7 neuroblastoma + caspase-8, TRAIL sensitization, luminescence viability, with TRAIL, mean of runs, at 10 µM, stronger effect = higher value
[2] = as above; conditions: NB7 neuroblastoma + caspase-8, without TRAIL, luminescence viability, without TRAIL, mean of runs, at 10 µM

Chain of Tumor necrosis factor receptor superfamily member 10B (Homo sapiens) (O14763 whole entry, looked up): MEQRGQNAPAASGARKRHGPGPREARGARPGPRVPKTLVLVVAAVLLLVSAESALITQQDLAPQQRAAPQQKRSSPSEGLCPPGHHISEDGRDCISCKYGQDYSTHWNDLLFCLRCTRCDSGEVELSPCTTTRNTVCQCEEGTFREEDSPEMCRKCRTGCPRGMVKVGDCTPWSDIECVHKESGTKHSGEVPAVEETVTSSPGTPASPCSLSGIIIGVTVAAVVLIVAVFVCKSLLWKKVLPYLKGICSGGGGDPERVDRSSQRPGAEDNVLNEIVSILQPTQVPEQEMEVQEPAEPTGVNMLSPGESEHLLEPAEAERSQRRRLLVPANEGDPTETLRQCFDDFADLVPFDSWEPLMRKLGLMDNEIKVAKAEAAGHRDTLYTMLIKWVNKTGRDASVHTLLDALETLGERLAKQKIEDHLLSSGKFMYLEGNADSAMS

SMILES	activity [1] [%]	activity [2] [%]
C/C(Cn1nnc([N+](=O)[O-])n1)=N\NC(=O)c1ccccc1O	43.8	51
COc1cc(/C=N/NC(=O)c2nnn(-c3nonc3N)c2C)ccc1OCc1ccc(Cl)cc1	39	20.6
CCN(CC)c1ccc(NC(=O)c2ccco2)cc1	53.6	50.3
CC(C)OC(=O)Nc1ccc2c(c1)N(C(=O)N1CCN(C)CC1)c1ccccc1CC2	86.2	84.2
Clc1ccc2nc(-c3ccccc3)cn2c1	72.7	74.1
C=CCOc1ccccc1CN(C(=O)CCl)c1ccc2c(c1)OCO2	99	98.1
COc1cccc(CSc2nc3ccncc3[nH]2)c1	87.7	88.4
O=C(Nc1ccc(Cl)cn1)c1ccc2c(Cl)c3c(nc2c1)CCC3	56.8	56.3
COc1ccc(NC(=O)c2cc([N+](=O)[O-])ccc2O)cc1	89.8	88.2
CCOC(=O)N1CCN(C(=O)CSCC(=O)Nc2nc(-c3ccc(-c4ccccc4)cc3)cs2)CC1	66.9	68
NC(Cc1ccc(Cl)cc1)c1csc(NC(=O)NCC2CCCCC2)n1 (stereo not drawn)	58.4	88.1
CSc1cc(-c2ccc(Cl)cc2)n(Cc2ccccc2)c(=O)c1C#N	72.2	48.5
Cn1c(=N)n(CC(=O)c2ccccc2)c2ccccc21	70.7	74.4
Cc1nc(NC(=O)c2cc3ccccc3o2)sc1C	80.8	79.8
Cc1cccc(N2CCN(C(=S)Nc3ccc4nc(N5CCN(C)CC5)cc(C)c4c3)CC2)c1C	98	99.2
COc1ccc2c(c1OC)C(=O)OC2Nc1nc(-c2ccc(-c3ccccc3)cc2)cs1 (stereo not drawn)	47.4	49.4
COc1ccc(/C=N/Nc2cc(C)nc(-n3nc(C)cc3C)n2)c(OC)c1	6.72	12.9
O=C(N/N=C/c1ccc(-c2cccc(C(F)(F)F)c2)o1)c1cccc(F)c1	62.7	50.6
Cc1ccc(Cn2ncc(Cl)c(Cl)c2=O)cc1	97.2	99.3
CC(C)(C)C(=O)Nc1cccc(-c2nc3ccccc3c(=O)o2)c1	59.2	61.9
Nc1nc(=S)c2ncn(C3OC(CO)C(O)C3O)c2[nH]1 (stereo not drawn)	9.65	6.78
O=C(CSc1nc2ccccc2c(=O)[nH]1)Nc1ccc([N+](=O)[O-])cc1	35.1	31.3
O=C1c2ccc(Cl)cc2S(=O)(=O)c2cccc(C(=O)N3CCN(c4ccc(Cl)cn4)CC3)c21	94.8	83.5
Cc1cccc(/C(N)=N/OC(=O)c2cccc3ccccc23)c1	89.5	71

SMILES	activity [1] [%]	activity [2] [%]
CCOC(=O)NC(=O)CSc1nc(C)cc(C)c1C#N	71	61.4
CCCCC1CCC(C(=O)N(CCCC)c2c(N)n(CCCC)c(=O)[nH]c2=O)CC1 (stereo not drawn)	81.5	77.5
O=C(CCN1C(=O)NC2(CCCC2)C1=O)Nc1ccc(-c2nc3ccccc3s2)cc1	52.2	44.5
Cc1ccc(NC(=O)c2ccc3c(c2)OCCO3)cc1	76	73.2
CC(C)(C)OC(=O)NCc1ccc(NC(=O)c2nc[nH]c2C(=O)NCCCNC(=O)c2[nH]cnc2C(=O)Nc2ccc(CNC(=O)OC(C)(C)C)cc2)cc1	87.7	69.1
COc1ccc(C=Cc2ccc3ccccc3n2)c(OC)c1	79.1	68.5
COc1ccc2sc(NC(=O)c3ccco3)nc2c1	68.9	74.8
COc1ccc(C(C(=O)NC2CCCCC2)N(C(=O)CCl)c2ccccc2Cl)cc1 (stereo not drawn)	98.8	97.2
COc1ccc(OC)c(Nc2nc(N)nc(CCl)n2)c1	99	97.5
Cc1cccc(-c2noc(-c3csc([C@@H]4C[C@H](O)[C@@H](CO)O4)n3)n2)c1	36.7	29.3
Cc1ccc(NC(=O)c2ccc3c(c2)OCCO3)nc1	76.8	77.2
CC(C)N(CC(=O)Nc1ccc(Cl)cc1C(F)(F)F)C(=O)CCl	99.4	96.2
O=C(Nc1nnc(SCC(=O)N2CCOCC2)s1)c1ccccc1	80	77.4
C=CCc1ccccc1OCC(=O)N/N=C/c1ccc(OC(C)=O)cc1OC(C)=O	-0.55	27.2
C=C(C)c1nc(Oc2ccccc2)nc(Oc2ccccc2)n1	77	77.6
Cc1ccnc(NC(=O)c2ccc(OCC3CCCO3)cc2)c1 (stereo not drawn)	94.4	93.9
COc1ccc(C(=O)/C=C2\C(=O)Nc3ccc(Br)cc32)cc1	49.3	77.4
CNC(=O)c1cc(Oc2ccc(NC(=O)Nc3ccc(Cl)c(C(F)(F)F)c3)cc2)ccn1	88.9	63.2
CCc1ccc2nc(N(CCCN(C)C)C(=O)c3ccc(C(=O)c4ccccc4)cc3)sc2c1	50.6	18.7
COc1ccc(C(=O)Nc2nc3ccccc3[nH]2)cc1	96.3	95.1
COc1ccc2c(=O)c(-c3nc(C)cs3)coc2c1	69.9	71.6
Cc1ccc(C(=O)N/C(=C\c2ccc(-c3ccccc3[N+](=O)[O-])o2)C(=O)NCCCN(C)C)cc1	18.7	31.6
O=C(N/N=C\c1ccc(CNS(=O)(=O)c2ccc(Cl)cc2)o1)C(=O)Nc1ccc(Oc2ccccc2)cc1	79.5	91.1
Cc1cc(C)n(-c2ccc(C(=O)Nc3ccc(C)c(S(=O)(=O)N4CCOCC4)c3)cc2)n1	63.5	24.2

SMILES	activity [1] [%]	activity [2] [%]
CN(CCO)c1cc(Sc2nc3ccccc3s2)c2nonc2c1[N+](=O)[O-]	18.5	91.7
CC(C)OC(=O)c1sc2nc(-c3ccccc3)ccc2c1N	58.5	60.3
Cc1cc(C)c2sc(N(CCCN(C)C)C(=O)c3ccc(S(=O)(=O)N4CCc5ccccc5C4)cc3)nc2c1	93.1	93.8
Cc1cccc(-c2nc3cc(NC(=O)C4CCCO4)ccc3o2)c1 (stereo not drawn)	66.7	64.7
COc1ccc(C(=O)NCc2cn3cccc(C)c3n2)cc1OC	4.08	3.77
COCCn1c(C)cc(C(=O)COC(=O)c2ccc(Cl)c(S(N)(=O)=O)c2)c1C	52	52.4
C/C(=N\Nc1nc2ccccc2[nH]1)c1ccccn1	51.5	68.5
CC(C)NC(=O)c1ccc2c3n(nc2c1)-c1ccccc1CO3	95.8	95.5
CC(C)C(=O)N1CCN(c2ccc(NC(=O)c3ccc([N+](=O)[O-])o3)cc2Cl)CC1	75.4	97.5
O=C(CN1C(=O)c2ccccc2S1(=O)=O)c1ccccc1F	16.9	27.8
O=C(NC(=S)Nc1ccc(Br)cn1)c1cccs1	71.7	73.2
CSc1nc(NCCN(C)C)c2sc3nc(-c4ccco4)c4c(c3c2n1)CCC4	80.2	98.5
C[n+]1c(-c2ccccc2)cc2c(=Cc3ccccc3)c3ccccc3n21	73.1	75.4
O=C(c1cc(-c2ccc(Cl)cc2Cl)on1)N1CCOCC1	53.3	60.3
Cc1ccc(C(=O)n2c(N)nc3ccccc32)cc1	98.3	98.4
Nc1nccc(-c2cc(-c3ccc(Cl)cc3Cl)no2)n1	62.4	56.9
N#C/C(=C(/O)c1ccc([N+](=O)[O-])s1)c1nc2ccccc2[nH]1	36.3	25
COc1ccc(-c2cc3nc[nH]c(=O)c3s2)cc1	61.5	58.2
COc1cccc(-c2nnc(Nc3nc4c(F)cccc4s3)o2)c1	81.2	84.2
Cc1ccc2nc(-c3ccccc3)nn2c1	83.9	80.3
COc1ccc(C(=O)Nc2ccccc2C(=O)N/N=C/c2cccc3ccccc23)cc1	98.8	95.8
Nc1ccc(-c2nc3ncccc3o2)c(Cl)c1	43.9	32.2
Cc1ccc(C(=O)/C=C/Nc2ccccn2)cc1	86.9	79.8
COc1cc(NCCCCC(C)N)c2nccc(C)c2c1 (stereo not drawn)	38	45.6

SMILES	activity [1] [%]	activity [2] [%]
O=[N+]([O-])c1ccc(-[n+]2ccc3ccccc3c2)c([N+](=O)[O-])c1	93.3	98.8
COc1ccc(-c2cc(C(=O)N3CCOCC3)no2)cc1	50.8	49.9
CSc1ccc(/C=C/C(=O)NC(=O)c2ccccc2O)cc1	82.5	84.7
CSc1ncccc1C(=O)OCC(=O)c1cc(C)n(CC2CCCO2)c1C (stereo not drawn)	44	23.6
CC(=C/c1ccccc1)/C=N/NC(=O)c1cccs1	56	51.2
Cc1ccc(-c2nc(N/N=C/c3ccccc3[N+](=O)[O-])c3ccccc3n2)cc1	90.3	82.4
COc1nn(-c2ccccc2)c(=O)c(Cl)c1Cl	92.3	96.3
COc1ccc(-c2cc(C(=O)OCC(=O)N3CCOCC3)c3ccccc3n2)cc1	36.6	49.6
O=C1C(=C(I)I)c2ccccc2-c2ccccc21	38	99.6
FC(F)(F)c1cccc(-c2nc3nc(Cl)c(Cl)nc3[nH]2)c1	57.3	42.6
COc1ccccc1NC(CC(=O)c1ccccc1)C(=O)OCC(=O)c1ccc(C)c(C)c1 (stereo not drawn)	73.5	66.2
CCc1nnc(NC(=O)CSc2nc(C)cc(C)c2C#N)s1	81.2	80
CCCCCCCCCCCCCCCC[N+](C)(C)CCl	96	94.3
Cc1ccccc1C(=O)Nc1ccc2c(c1)OCCO2	61.1	63.2
COc1ccccc1-c1cc2nc(-c3ccccc3)cc(N3CCN(C(=O)c4ccco4)CC3)n2n1	81.9	66
Cc1csc(NC(=O)c2ccc(OCC3CCCO3)cc2)n1 (stereo not drawn)	54.9	64.9
C/C(=N\Nc1nc2ccccc2[nH]1)c1cc2ccccc2o1	47.5	43.7
O=C(NCc1cc(C(F)(F)F)ccc1Cl)c1cccc2c1C(=O)c1ccc(N3CCC(N4CCCCC4)CC3)cc1S2(=O)=O	93	93.6
C#CCSc1nnc(-c2ccc(OC)cc2)o1	97.1	89.3
CCCc1cc(C(=O)N/N=C/c2ccc(CC)s2)c2ccccc2n1	68.8	56.9
COc1ccc2nc(-c3ccc(F)cc3)sc2c1	68.2	65.7
O=C(Nc1nc2ccccc2[nH]1)c1ccccc1	88	84.5
